Screening data as filed in PubChem BioAssay.
hcDAF-12 act = H. contortus DAF-12 nuclear receptor activators, primary screen, cell-based, luminescence, HEK293, lit1-tk-luc reporter; HEK293 hcDAF-12 lit1-tk-luc reporter; 0% DMSO, 100% Δ7-dafachronic acid; activation, % at 6.8 µM; 1.4% of 370,000 active; AID 652067, 2013;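 active means activation above the mean of all tested compounds plus 3 SD, cut at about 5.5% in these data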;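 further: 100% = response to 3 µM Δ7-dafachronic acid high control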
ssDAF-12 act = S. stercoralis DAF-12 nuclear receptor activators, primary screen, cell-based, luminescence, HEK293, GRIP1 co-expression, lit1-tk-luc | Nuclear hormone receptor DAF-12 (Strongyloides stercoralis) | HEK293 ssDAF-12/GRIP1 lit1-tk-luc reporter; % of 3 µM dafachronic acid response | 1% of 370,000 active | activation, % at 6.8 µM;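 active means activation above the mean over all tested compounds plus 3 SD, cut at about 0.9% in these data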;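 further: 0% = DMSO-only wells and 100% = 3 µM delta7-dafachronic acid wells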
hgDAF12 agonist = H. glycines DAF-12 receptor agonists, primary screen, cell-based, luminescence, HEK293, GAL4 fusion, UAS-luciferase | Nuclear hormone receptor DAF-12 (Heterodera glycines), GAL4 fusion | HEK293 GAL4-hgDAF12 UAS-luciferase reporter, agonist luminescence; normalized to butyrate control | activation, % at 6.8 µM | 1.8% of 370,000 active | AID 687014, 2013;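 active means activation above a cutoff set at the mean of all screened compounds plus 3 SD, cut at about 10% in these data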;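 further: 0% = DMSO wells and 100% = sodium butyrate wells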
DAX1 inh-1 = DAX1 (NR0B1) inhibitors on StAR promoter, primary screen, cell-based, luminescence, SF-1 (NR5A1), full-length DAX-1; HEK293T StAR-luciferase reporter, SF-1/DAX-1 repression relief; inhibition, % at 6.8 µM; 1.1% of 370,000 active; AID 652010, 2013;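 active means inhibition above the mean over all tested compounds plus 3 SD, cut at about 3.6% in these data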;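 further: 0% = DAX-1 cells with DMSO and 100% = cells lacking DAX-1 with DMSO; higher inhibition means more luminescence from relief of DAX-1 repression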
DAX1 inh-2 = DAX1 (NR0B1) inhibitors, primary screen, cell-based, HEK293, Gal4-DAX1, luciferase luminescence. inhibition, % at 6.75 µM. Nuclear receptor subfamily 0 group B member 1 (Homo sapiens), P51843. HEK293 Gal4-DAX1 luciferase reporter. 0.99% of 340,000 active;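 active means inhibition above the mean over all tested compounds plus 3 SD, cut at about 4.2% in these data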;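 further: 0% = DAX1-transfected cells with DMSO and 100% = empty-vector control cells with DMSO; inhibition shows as a rise in luminescence from relieved DAX1 repression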
Target sequence (P51843 207-470 limits assumed): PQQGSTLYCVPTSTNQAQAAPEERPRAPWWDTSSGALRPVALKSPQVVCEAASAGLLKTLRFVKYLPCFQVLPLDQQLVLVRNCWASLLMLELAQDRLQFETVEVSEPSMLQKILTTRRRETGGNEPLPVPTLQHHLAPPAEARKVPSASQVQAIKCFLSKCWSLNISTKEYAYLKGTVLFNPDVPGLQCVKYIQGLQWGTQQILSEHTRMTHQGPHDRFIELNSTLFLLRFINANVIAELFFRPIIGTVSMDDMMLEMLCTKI
SMARCA2 act = SMARCA2 (BRM) function activators, primary screen, cell-based, luminescence, high throughput; MG213 cells, MMTV-luciferase reporter, dexamethasone, overnight; activation, % at 9.1 µM; 1% of 370,000 active; AID 652017, 2013; in the data active means activation above about 7.8%;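 further: 0% = vehicle wells and 100% = reference activator wells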
The depositor's hits bear a star; · = not tested or not shown. Shown are actives, neighbours in structure and some others; about 4.8% of the full set was active somewhere.

SMILES	hcDAF-12 act	ssDAF-12 act	hgDAF12 agonist	DAX1 inh-1	DAX1 inh-2	SMARCA2 act
COc1ccc(O)c(-c2cc(-c3cccs3)[nH]n2)c1	5.8*	1.1*	10	0	2	8
O=C(Nc1ccc(F)cc1)C(c1ccccc1)N1CCN(C(=O)c2ccco2)CC1 (centres undefined)	-2	-1	-1	0	4.7*	-1
COc1ccc(NC(=O)Nc2ccc3c(c2)OCO3)c(C)c1	1	-1	9	4.4*	1	2
CCC(c1nnc(SCc2nc3ccccc3s2)n1Cc1ccccc1)N(C)C (centres undefined)	5.7*	0	2	2	0	0
C[C@@H]1CN([C@H](C)CO)C(=O)c2cc(Br)cnc2O[C@H]1CN(C)C(=O)Cc1ccccc1	1	-1	-4	0	0	-1
O=C(CCCCl)N1CCc2[nH]c3ccccc3c2C1	5.6*	1	-1	2	0	-2
O=C1NN(c2ccccc2)C(=O)C2C1C1C=CC2C12CC2 (centres undefined)	-2	-1	2	0	1	0
CC(C)(C)OC(=O)N/N=C\C=C\c1ccc2c(c1)OCO2	2	0	13*	2	0	7
CCc1ccc(C(=O)NNC(=O)CCc2nc3ccccc3c(=O)[nH]2)cc1	-1	0	1	3.6*	1	0
CCCNC(=O)c1cc(C2CCCCN2S(=O)(=O)c2ccc(OC)cc2)on1 (centres undefined)	0	-1	-4	0	·	-3
c1ccc(-c2cccc(-c3ccccc3)n2)cc1	-2	-2	0	0	2	-1
Cc1ccc(CNC(=O)CCCn2c(=O)c3ccccc3n(CC(=O)NCc3ccco3)c2=O)cc1	-2	-1	-2	-1	0	0
COc1cccc(/C=N/Nc2ncccc2[N+](=O)[O-])c1OC	2	-1	3	2	-7	-1
Cc1cc(C)c(C)c(OCC(=O)O/N=C(\N)c2ccccn2)c1	-1	-1	1	0	0	1
O=C(N/N=C/c1ccc([N+](=O)[O-])o1)C(O)c1ccccc1 (centres undefined)	-3	-2	-5	-1	-4	-4
Cc1onc(-c2c(F)cccc2Cl)c1C(=O)Nc1nc2ccccc2[nH]1	2	0	4	0	0	0
Cc1cccc(OCC(=O)Nc2ccc(NC(=O)c3ccco3)cc2)c1	-3	-1	0	0	-1	1
O=C(c1ccc2nc(N3CCOCC3)sc2c1)N1CCCC1	2	-1	2	1	1	0
COc1ccc(S(=O)(=O)Nc2ccc3cn[nH]c3c2)cc1C	2	0.9*	-2	0	-1	-3
CCOc1ccc(N2C(=O)C(Cl)=C(Nc3ccccc3O)C2=O)cc1	5.6*	1	5	-1	0	1
COc1cccc(/C=C/C(=O)OCC(=O)Nc2ccc3c(c2)OCO3)c1	0	-1	1	0	6.4*	-3
COC1OC(CO)C(N(C)C(C)=O)C1O (centres undefined)	-3	-1	0	0	4.8*	3
COc1ccc(N/C=C/C(=O)c2sc(-c3ccccc3)nc2C)cc1	-1	-1	0	0	-1	0
CCC(=O)c1ccc(OCC(=O)OCC(=O)Nc2cccc(S(=O)(=O)N3CCOCC3)c2)cc1	-2	-1	2	3	1	7.8*
CCOC(=O)c1sc(NC(=O)c2ccc(S(=O)(=O)N(C)C)cc2)cc1C	-5	-3	-4	-2	-2	-3
SMILES	hcDAF-12 act	ssDAF-12 act	hgDAF12 agonist	DAX1 inh-1	DAX1 inh-2	SMARCA2 act
CN(C(=S)NC(=O)c1ccc(Br)o1)c1ccccc1	5	0	0	0	1	1
CC(C)CC(OC(=O)c1ccc(Cl)nc1)C(=O)NC1CCCC1 (centres undefined)	1	1.1*	-1	0	0	-5
Cc1ccc(-n2c(SCC(=O)N/N=C/c3ccccc3OCC(=O)O)nc3ccccc3c2=O)cc1	-1	-1	-3	0	-1	-3
COc1ccc(OC)c(NC(=O)CSc2nnc(C)n2Cc2ccccc2)c1	-2	-2	-2	0	-1	2
COc1ccc(CCNC(=O)CSc2ccc3ccccc3c2)cc1OC	0	-1	-3	0	0	-1
COc1ccc2cc(CCOC3CCCCO3)ncc2c1 (centres undefined)	6.5*	0	9	2	2	5
CC1CCc2c(sc3ncn(N)c(=N)c23)C1 (centres undefined)	-2	-1	6	0	1	-3
Cc1cc(C)c(C)c(OCCCCN2CCCCC2)c1	-1	-1	1	1	2	7.9*
COc1ccc(S(=O)(=O)Nc2cccc(-n3cnnn3)c2)cc1OC	2	-1	1	0	0	2
COC(=O)c1sccc1N/N=C/c1cccc(Oc2ccccc2)c1	1	-1	11*	2	2	3
CC(=O)N1CCN(c2ccc(NC(=O)c3ccco3)cc2)CC1	5	1.9*	9	1	2	3
CCN(CC)CC(=O)Nc1cccc2c1C(=O)c1ccccc1C2=O	0	-2	2	0	0	-2
COc1ccc(CC(=O)NC2CCSc3ccccc32)c(OC)c1 (centres undefined)	-4	-1	-1	0	7.7*	-1
CCOC(=O)C1=CCN(S(=O)(=O)c2ccc(F)cc2)C1c1ccc(F)cc1 (centres undefined)	-2	-1	-2	0	·	-2
CC(C)Cc1nnc(NS(=O)(=O)c2ccc([N+](=O)[O-])cc2)s1	-2	-1	1	0	-1	-2
CN(C)c1ccc(C(=O)N/N=C/c2ccccn2)cc1	1	0	12*	3.6*	0	2
COc1ccc(C(=O)CC(=O)C(=O)NCCc2cccc(C)c2)cc1	6.4*	-1	1	0	2	-3
CCN(CC)c1ccc(/C=N/NC(=O)c2ccoc2C)c(O)c1	4	0	12*	-2	2	-4
